Measurements from PubChem BioAssay (EPA / NIEHS).
Results filed as inconclusive are left out. Activity calls are given as the source filed them. Rule for the calls, unless noted: active = hit-call score of the fitted dose curve at least 0.9, where 1 is the maximum; inactive = score below 0.9.

What was measured:
[1] = BSK_3C_VCAM1: BioMAP Diversity Plus: 3C Assay for Vascular cell adhesion molecule 1 (VCAM1) Biomarker Activity (AID 2282999); conditions: BioMAP 3C HUVEC, VCAM1 ELISA, cytokine-stimulated; actives raise or lower the signal
Outline: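 Vascular primary endothelium (human umbilical vein) was exposed to chemicals and assayed 24 h later. VCAM-1 levels came from ELISA, with DMSO serving as baseline for bidirectional fitting.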

[2] = BSK_4H_Eotaxin3: BioMAP Diversity Plus: 4H Assay for Eotaxin 3 Biomarker Activity (AID 2283000); conditions: primary human endothelial cells (HUVEC); actives raise or lower the signal
Outline: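 Human umbilical vein endothelial cells (BSK_4H system) dosed with test chemical; Eotaxin-3 (CCL26) measured by ELISA 24 h after dosing. Bidirectional curve fitting relative to DMSO negative control as baseline.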

[3] = read-out: Intercellular Adhesion Molecule 1 (ICAM1), ICAM1 (gene 3383); assay: BSK_3C_ICAM1: BioMAP Diversity Plus: 3C Assay for Intercellular Adhesion Molecule 1 (ICAM1) Biomarker Activity (AID 2283003); conditions: primary human endothelial cells (HUVEC); actives raise or lower the signal
Outline: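 ELISA read-out of ICAM-1; HUVEC (primary human), 3C system, 24 h post-dosing; bidirectional fit vs DMSO baseline.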

[4] = BSK_3C_Proliferation: Cell Proliferation Assessment in the BioMAP Diversity Plus: 3C Assay (AID 2283006); conditions: primary human endothelial cells (HUVEC);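 for AC50: potency may reflect either rise or fall in cell number versus DMSO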
Outline: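 HUVEC, sub-confluent; 48 h chemical exposure; 10% TCA fix, 0.1% SRB stain, A560 total protein. Gain or loss of signal fitted both directions vs DMSO control.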

[5] = target: Peroxisome proliferator-activated receptor gamma (Homo sapiens) (UniProt P37231); assay: ATG_PPARg_TRANS: Attagene TRANS-FACTORIAL HepG2 Assay for human Peroxisome Proliferator-activated Receptor-gamma (PPARg) (AID 2283007; active = hit-call score of the fitted dose curve at least 0.9, where 1 is the maximum)
Outline: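 Transient transfection of HepG2 with GAL4-UAS-driven reporter units; chemical dosing 24 h; total RNA → oligo(dT) RT → PCR with reporter primers → 6-FAM primer extension → HpaI digest 2 h 37 C → capillary electrophoresis. Positive direction vs DMSO.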

[6] = target: Nuclear receptor subfamily 1 group I member 2 (Homo sapiens) (UniProt O75469); assay: ATG_PXR_TRANS: Attagene TRANS-FACTORIAL HepG2 Assay for human Pregnane X Receptor (PXR) (AID 2283008; active = hit-call score of the fitted dose curve at least 0.9, where 1 is the maximum)
Outline: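 Trans-factorial format: exogenous NR-Gal4 fusion activity, not endogenous factor, in transfected human HepG2 liver cells. After 24 h dosing, RNA isolated, reverse-transcribed, amplified and resolved by capillary electrophoresis; induction scored versus DMSO.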

[7] = target: human RAR-related Orphan Receptor gamma (RORg), RORC (gene 6097) (UniProt P51449); assay: ATG_RORg_TRANS: Attagene TRANS-FACTORIAL HepG2 Assay for human RAR-related Orphan Receptor gamma (RORg) (AID 2283011; active = hit-call score of the fitted dose curve at least 0.9, where 1 is the maximum)
Outline: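 Reporter transcripts from a transfected RORg-GAL4 chimera in HepG2 cells were quantified 24 h after dosing by RT-PCR, 6-FAM labelling, HpaI digestion and capillary electrophoresis; increases over DMSO baseline were fitted.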

[8] = target: Retinoic acid receptor RXR-alpha (Homo sapiens) (UniProt P19793); assay: ATG_RXRa_TRANS: Attagene TRANS-FACTORIAL HepG2 Assay for human Retinoid X Receptor alpha (RXRa) (AID 2283012; active = hit-call score of the fitted dose curve at least 0.9, where 1 is the maximum)
Outline: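 Read-out: fluorescent reporter-transcript fragments quantified by capillary electrophoresis after RT-PCR. Transiently transfected HepG2 cells carrying GAL4-UAS reporters and NR-GAL4 chimeras were exposed to chemical for 24 h; activity scored as increase over DMSO.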

[9] = target: human Thyroid Receptor alpha (THRa1), THRA (gene 7067) (UniProt P10827); assay: ATG_THRa1_TRANS: Attagene TRANS-FACTORIAL HepG2 Assay for human Thyroid Receptor alpha (THRa1) (AID 2283014; active = hit-call score of the fitted dose curve at least 0.9, where 1 is the maximum)
Outline: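 Transcripts from GAL4-UAS-driven reporters, measured after 24 h compound exposure by RT-PCR plus capillary electrophoresis of 6-FAM-labeled fragments, were fitted for gain of signal relative to DMSO. Cells: transiently transfected HepG2 expressing NR-Gal4 chimeras.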

[10] = read-out: E-selectin (Homo sapiens) (UniProt P16581); assay: BSK_3C_Eselectin: BioMAP Diversity Plus: 3C Assay for Eselectin Biomarker Activity (AID 2283015); conditions: primary human endothelial cells (HUVEC); actives raise or lower the signal
Outline: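 E-selectin ELISA readout, fitted bidirectionally relative to DMSO, taken 24 h post-dosing in HUVEC cultures of the 3C system. Overt cytotoxicity tracked with sulforhodamine B staining of parallel wells.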

[11] = read-out: Interleukin-1 alpha (IL1a), IL1A (gene 3552); assay: BSK_BE3C_IL1a: BioMAP Diversity Plus: BE3C Assay for Interleukin-1 alpha (IL1a) Biomarker Activity (AID 2283016); conditions: primary human bronchial epithelial cells; actives raise or lower the signal
Outline: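 ELISA read-out of IL-1a from human lung bronchial epithelial primary cells, 24 h post-dose. Gain or loss of signal fitted relative to DMSO negative control.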

[12] = read-out: Monocyte Chemoattractant Protein-1 (MCP1), CCL2 (gene 6347); assay: BSK_3C_MCP1: BioMAP Diversity Plus: 3C Assay for Monocyte Chemoattractant Protein-1 (MCP1) Biomarker Activity (AID 2283017); conditions: primary human endothelial cells (HUVEC); actives raise or lower the signal
Outline: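 MCP-1 was measured by ELISA 24 h after dosing in primary HUVEC 3C cultures and fitted in both directions relative to DMSO; cytotoxicity was checked by SRB total-protein staining in parallel wells.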

[13] = read-out: Monocyte Chemoattractant Protein-1 (MCP1), CCL2 (gene 6347); assay: BSK_4H_MCP1: BioMAP Diversity Plus: 4H Assay for Monocyte Chemoattractant Protein-1 (MCP1) Biomarker Activity (AID 2283018); conditions: primary human endothelial cells (HUVEC); actives raise or lower the signal
Outline: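 HUVEC primary cells, 24 h post-dose, MCP-1 by ELISA. Gain or loss of signal fitted bidirectionally vs DMSO baseline. Cytotoxicity: SRB stain (0.1% after 10% TCA fixation), read 560 nm, parallel cultures.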

[14] = target: human Retinoic Acid Receptor gamma (RARg), RARG (gene 5916) (UniProt P13631); assay: ATG_RARg_TRANS: Attagene TRANS-FACTORIAL HepG2 Assay for human Retinoic Acid Receptor gamma (RARg) (AID 2283009; active = hit-call score of the fitted dose curve at least 0.9, where 1 is the maximum)
Outline: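 Readout: reporter transcript levels via RT-PCR, 6-FAM primer-extension labelling, HpaI digestion and capillary electrophoresis. Cells: HepG2 carrying transfected RARg-GAL4 chimera plus UAS reporter set. Dosing 24 h; DMSO negative control.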

[15] = target: human RAR-related Orphan Receptor beta (RORb), RORB (gene 6096) (UniProt Q92753); assay: ATG_RORb_TRANS: Attagene TRANS-FACTORIAL HepG2 Assay for human RAR-related Orphan Receptor beta (RORb) (AID 2283010; active = hit-call score of the fitted dose curve at least 0.9, where 1 is the maximum)
Outline: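 HepG2, transient MRTU transfection (GAL4-UAS reporters, exogenous NR-Gal4 chimeras); 24 h compound exposure; total RNA → RT-PCR → 6-FAM primer extension → HpaI digest → CE fluorescence. Positive direction vs DMSO baseline.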

[16] = target: human Retinoid X Receptor beta (RXRb), RXRB (gene 6257) (UniProt P28702); assay: ATG_RXRb_TRANS: Attagene TRANS-FACTORIAL HepG2 Assay for human Retinoid X Receptor beta (RXRb) (AID 2283013; active = hit-call score of the fitted dose curve at least 0.9, where 1 is the maximum)
Outline: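 Read-out: reporter mRNA induction via RT-PCR plus capillary electrophoresis fluorescence, analysed as signal increase relative to DMSO. Cells were human HepG2, transiently transfected with GAL4-UAS reporter constructs and chimeric receptor-Gal4 fusions, dosed for 24 h.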

[17] = target: human Peroxisome Proliferator-activated Receptor alpha (PPARa), PPARA (gene 5465) (UniProt Q07869); assay: ATG_PPARa_TRANS: Attagene TRANS-FACTORIAL HepG2 Assay for human Peroxisome Proliferator-activated Receptor alpha (PPARa) (AID 2283001; active = hit-call score of the fitted dose curve at least 0.9, where 1 is the maximum)
Outline: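 Exposure: 24 h, transiently transfected HepG2 cells. Endpoint: GAL4-UAS reporter mRNA, RT-PCR with capillary electrophoresis fluorescence. Baseline: DMSO; increases fitted.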

[18] = target: Retinoic acid receptor alpha (Homo sapiens) (UniProt P10276); assay: ATG_RARa_TRANS: Attagene TRANS-FACTORIAL HepG2 Assay for human Retinoic Acid Receptor alpha (RARa) (AID 2283005; active = hit-call score of the fitted dose curve at least 0.9, where 1 is the maximum)
Outline: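 HepG2 cells transiently transfected with multiple reporter units expressing chimeric RARα-GAL4 fusion, with GAL4-UAS-driven reporters. After 24 h compound exposure, reporter mRNA induction quantified by RT-PCR and capillary electrophoresis with fluorescent labeling; gain-of-signal fitted relative to DMSO control.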

[19] = target: human Peroxisome Proliferator-activated Receptor delta (PPARd), PPARD (gene 5467) (UniProt Q03181); assay: ATG_PPARd_TRANS: Attagene TRANS-FACTORIAL HepG2 Assay for human Peroxisome Proliferator-activated Receptor delta (PPARd) (AID 2283002; active = hit-call score of the fitted dose curve at least 0.9, where 1 is the maximum)
Outline: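 Multiplexed trans-activation format: HepG2 liver cells expressing exogenous NR-Gal4 chimeras and GAL4-UAS reporters were exposed for 24 h. Reporter mRNA was detected by RT-PCR with capillary electrophoresis fluorescence; activity fitted as gain of signal relative to DMSO.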

Measured: AC50

Retinoic acid receptor RXR-alpha (Homo sapiens), sequence (P19793 whole entry, looked up, the tested form may be a part): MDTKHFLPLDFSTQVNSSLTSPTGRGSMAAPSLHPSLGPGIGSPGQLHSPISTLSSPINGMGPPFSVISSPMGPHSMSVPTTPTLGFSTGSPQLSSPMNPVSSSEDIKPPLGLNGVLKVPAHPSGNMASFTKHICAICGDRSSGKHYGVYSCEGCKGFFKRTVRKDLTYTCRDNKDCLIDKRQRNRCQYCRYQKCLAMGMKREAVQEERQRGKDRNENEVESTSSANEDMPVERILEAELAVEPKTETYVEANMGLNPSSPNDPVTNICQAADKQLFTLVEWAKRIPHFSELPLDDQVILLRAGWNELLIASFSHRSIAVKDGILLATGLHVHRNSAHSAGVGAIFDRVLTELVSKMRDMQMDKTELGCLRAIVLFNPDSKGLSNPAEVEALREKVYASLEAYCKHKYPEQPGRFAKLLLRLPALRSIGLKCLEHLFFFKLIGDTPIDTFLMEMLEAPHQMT
human Peroxisome Proliferator-activated Receptor alpha (PPARa), PPARA (gene 5465), sequence (Q07869 whole entry, looked up, the tested form may be a part): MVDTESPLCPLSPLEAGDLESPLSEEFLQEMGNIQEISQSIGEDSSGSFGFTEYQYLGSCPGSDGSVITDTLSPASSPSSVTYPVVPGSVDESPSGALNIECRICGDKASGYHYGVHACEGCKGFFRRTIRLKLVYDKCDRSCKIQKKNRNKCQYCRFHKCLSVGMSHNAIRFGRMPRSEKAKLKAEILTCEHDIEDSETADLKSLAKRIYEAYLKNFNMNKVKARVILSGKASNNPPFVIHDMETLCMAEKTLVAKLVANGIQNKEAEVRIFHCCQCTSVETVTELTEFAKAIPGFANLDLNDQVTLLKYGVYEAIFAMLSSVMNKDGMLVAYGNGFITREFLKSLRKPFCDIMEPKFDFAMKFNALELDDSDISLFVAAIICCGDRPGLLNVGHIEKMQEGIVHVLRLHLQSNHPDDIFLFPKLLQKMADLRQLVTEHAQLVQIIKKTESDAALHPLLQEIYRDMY
Peroxisome proliferator-activated receptor gamma (Homo sapiens), sequence (P37231 whole entry, looked up, the tested form may be a part): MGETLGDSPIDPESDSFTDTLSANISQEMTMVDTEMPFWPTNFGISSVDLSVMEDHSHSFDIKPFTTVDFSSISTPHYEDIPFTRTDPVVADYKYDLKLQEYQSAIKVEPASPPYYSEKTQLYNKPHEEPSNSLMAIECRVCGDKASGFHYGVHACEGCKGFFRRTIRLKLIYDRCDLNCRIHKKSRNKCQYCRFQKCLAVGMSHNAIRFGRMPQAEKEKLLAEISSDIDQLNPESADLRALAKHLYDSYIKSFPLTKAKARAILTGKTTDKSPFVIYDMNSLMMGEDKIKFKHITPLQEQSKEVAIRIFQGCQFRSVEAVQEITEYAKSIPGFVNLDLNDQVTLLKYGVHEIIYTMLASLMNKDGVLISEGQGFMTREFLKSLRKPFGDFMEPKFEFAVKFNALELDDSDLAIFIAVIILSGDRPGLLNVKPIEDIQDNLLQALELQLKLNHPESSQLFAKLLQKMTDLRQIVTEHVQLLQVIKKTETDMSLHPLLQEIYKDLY
E-selectin (Homo sapiens), sequence (P16581 whole entry, looked up): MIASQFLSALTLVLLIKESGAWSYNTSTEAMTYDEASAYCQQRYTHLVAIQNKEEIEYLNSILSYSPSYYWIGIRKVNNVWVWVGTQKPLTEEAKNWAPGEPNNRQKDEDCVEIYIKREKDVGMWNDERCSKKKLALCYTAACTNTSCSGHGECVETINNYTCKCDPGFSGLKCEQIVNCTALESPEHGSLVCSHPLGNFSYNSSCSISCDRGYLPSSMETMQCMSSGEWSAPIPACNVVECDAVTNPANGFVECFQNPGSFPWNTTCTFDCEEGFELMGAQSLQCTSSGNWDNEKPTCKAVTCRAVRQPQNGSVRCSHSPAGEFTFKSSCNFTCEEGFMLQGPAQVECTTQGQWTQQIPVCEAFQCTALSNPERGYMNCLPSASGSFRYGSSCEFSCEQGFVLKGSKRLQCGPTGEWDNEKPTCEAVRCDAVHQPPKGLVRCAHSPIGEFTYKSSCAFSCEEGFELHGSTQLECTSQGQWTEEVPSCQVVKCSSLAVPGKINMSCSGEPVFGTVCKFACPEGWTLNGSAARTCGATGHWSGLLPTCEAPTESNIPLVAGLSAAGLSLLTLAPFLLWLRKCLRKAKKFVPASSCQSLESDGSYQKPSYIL
human Thyroid Receptor alpha (THRa1), THRA (gene 7067), sequence (P10827 whole entry, looked up, the tested form may be a part): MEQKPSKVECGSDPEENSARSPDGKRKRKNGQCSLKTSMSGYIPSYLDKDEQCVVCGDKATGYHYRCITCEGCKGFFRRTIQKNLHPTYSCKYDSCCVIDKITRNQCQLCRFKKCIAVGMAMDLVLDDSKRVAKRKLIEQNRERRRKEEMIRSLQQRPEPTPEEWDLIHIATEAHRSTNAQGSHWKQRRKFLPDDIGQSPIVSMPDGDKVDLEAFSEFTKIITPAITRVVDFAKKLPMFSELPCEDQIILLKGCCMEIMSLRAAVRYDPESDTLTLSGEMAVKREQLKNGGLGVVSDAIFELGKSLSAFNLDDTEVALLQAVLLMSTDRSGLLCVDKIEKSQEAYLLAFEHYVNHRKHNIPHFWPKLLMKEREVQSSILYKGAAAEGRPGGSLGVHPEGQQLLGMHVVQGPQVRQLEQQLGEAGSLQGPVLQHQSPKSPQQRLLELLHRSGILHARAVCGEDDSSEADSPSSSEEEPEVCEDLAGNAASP
human Retinoid X Receptor beta (RXRb), RXRB (gene 6257), sequence (P28702 whole entry, looked up, the tested form may be a part): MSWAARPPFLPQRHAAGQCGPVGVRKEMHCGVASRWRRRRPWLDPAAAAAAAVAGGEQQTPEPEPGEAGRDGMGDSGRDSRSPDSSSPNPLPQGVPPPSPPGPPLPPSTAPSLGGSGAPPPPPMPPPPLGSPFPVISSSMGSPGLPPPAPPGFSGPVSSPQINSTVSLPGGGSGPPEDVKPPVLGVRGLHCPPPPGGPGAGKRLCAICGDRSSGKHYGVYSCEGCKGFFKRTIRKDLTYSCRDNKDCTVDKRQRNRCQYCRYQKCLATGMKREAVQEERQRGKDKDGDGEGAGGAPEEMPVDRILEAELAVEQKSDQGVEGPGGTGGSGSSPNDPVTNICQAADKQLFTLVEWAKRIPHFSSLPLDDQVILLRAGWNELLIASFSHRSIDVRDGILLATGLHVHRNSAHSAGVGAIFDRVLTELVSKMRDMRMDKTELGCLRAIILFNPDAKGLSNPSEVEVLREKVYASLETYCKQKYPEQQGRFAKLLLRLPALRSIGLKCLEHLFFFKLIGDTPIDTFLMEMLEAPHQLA
Nuclear receptor subfamily 1 group I member 2 (Homo sapiens), sequence (O75469 whole entry, looked up, the tested form may be a part): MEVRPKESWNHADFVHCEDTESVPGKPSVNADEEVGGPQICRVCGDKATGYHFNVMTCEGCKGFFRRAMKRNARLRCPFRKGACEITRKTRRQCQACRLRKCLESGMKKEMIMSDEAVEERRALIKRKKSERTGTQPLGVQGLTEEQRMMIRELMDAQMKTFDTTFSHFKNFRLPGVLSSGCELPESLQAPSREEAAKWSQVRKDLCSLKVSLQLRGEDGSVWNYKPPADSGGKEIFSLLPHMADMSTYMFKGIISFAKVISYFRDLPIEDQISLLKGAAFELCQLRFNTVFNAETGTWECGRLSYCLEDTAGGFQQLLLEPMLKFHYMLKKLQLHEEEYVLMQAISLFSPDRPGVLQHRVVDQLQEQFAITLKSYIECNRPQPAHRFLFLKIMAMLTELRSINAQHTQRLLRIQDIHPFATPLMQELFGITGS
human RAR-related Orphan Receptor gamma (RORg), RORC (gene 6097), sequence (P51449 whole entry, looked up, the tested form may be a part): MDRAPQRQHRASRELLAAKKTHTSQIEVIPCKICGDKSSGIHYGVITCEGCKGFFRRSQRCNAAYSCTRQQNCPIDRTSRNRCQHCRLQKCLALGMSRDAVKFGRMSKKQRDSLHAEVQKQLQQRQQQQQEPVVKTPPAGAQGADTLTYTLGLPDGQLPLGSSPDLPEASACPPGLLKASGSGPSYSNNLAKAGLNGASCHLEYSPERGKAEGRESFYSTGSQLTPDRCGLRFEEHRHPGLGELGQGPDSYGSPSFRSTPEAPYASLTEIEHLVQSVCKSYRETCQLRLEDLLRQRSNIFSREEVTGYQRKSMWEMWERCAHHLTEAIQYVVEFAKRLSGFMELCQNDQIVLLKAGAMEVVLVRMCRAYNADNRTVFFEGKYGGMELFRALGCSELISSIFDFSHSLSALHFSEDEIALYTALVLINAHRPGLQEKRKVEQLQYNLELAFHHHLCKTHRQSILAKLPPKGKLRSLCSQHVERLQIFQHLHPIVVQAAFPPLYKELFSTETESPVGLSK
human RAR-related Orphan Receptor beta (RORb), RORB (gene 6096), sequence (Q92753 whole entry, looked up, the tested form may be a part): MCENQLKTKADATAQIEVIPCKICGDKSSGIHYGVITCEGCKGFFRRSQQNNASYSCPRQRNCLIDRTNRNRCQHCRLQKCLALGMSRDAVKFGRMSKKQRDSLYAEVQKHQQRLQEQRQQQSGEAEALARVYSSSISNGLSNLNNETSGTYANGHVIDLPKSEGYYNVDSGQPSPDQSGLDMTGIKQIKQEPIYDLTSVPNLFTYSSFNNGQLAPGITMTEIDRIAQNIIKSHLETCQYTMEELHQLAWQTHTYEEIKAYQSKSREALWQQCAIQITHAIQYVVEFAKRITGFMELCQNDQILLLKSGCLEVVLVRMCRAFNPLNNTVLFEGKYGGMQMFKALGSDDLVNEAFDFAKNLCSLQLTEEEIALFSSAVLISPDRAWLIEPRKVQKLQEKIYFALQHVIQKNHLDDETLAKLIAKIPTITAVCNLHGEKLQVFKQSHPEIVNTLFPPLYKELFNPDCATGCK
human Peroxisome Proliferator-activated Receptor delta (PPARd), PPARD (gene 5467), sequence (Q03181 whole entry, looked up, the tested form may be a part): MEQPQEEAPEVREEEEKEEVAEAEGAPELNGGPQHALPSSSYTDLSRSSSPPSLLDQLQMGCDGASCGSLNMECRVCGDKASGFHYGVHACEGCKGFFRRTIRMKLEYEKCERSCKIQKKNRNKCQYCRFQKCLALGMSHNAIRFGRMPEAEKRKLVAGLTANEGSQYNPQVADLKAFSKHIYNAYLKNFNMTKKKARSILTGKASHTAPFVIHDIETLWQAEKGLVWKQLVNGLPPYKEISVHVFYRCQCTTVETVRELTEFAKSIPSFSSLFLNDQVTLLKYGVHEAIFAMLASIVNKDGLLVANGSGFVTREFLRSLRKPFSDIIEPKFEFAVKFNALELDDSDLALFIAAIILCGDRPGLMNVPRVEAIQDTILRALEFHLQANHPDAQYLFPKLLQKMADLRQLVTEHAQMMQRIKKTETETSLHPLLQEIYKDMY

Nc1ccc(Cl)cc1
active: [4] 13.2 µM
not listed: [14] | [15] | [16] | [17] | [18] | [19]
inactive: all other assays above

Cc1cccc(N)c1
not listed: [6] | [8] | [16] | [17] | [18] | [19]
inactive: all other assays above

Nc1ccc([N+](=O)[O-])cc1Cl
not listed: [7] | [9] | [14] | [15] | [17] | [18] | [19]
inactive: all other assays above

CCOS(=O)(=O)OCC
inactive: [1] | [2] | [17] | [3] | [4] | [9] | [10] | [11] | [12] | [13]

CCCCN(CCCC)SN(C)C(=O)Oc1cccc2c1OC(C)(C)C2
active: [1] 28.4 µM | [2] 29.3 µM | [3] 29.8 µM | [4] 19.8 µM | [5] 12.3 µM | [6] 16 µM | [16] 68.3 µM | [10] 22.9 µM | [12] 30.6 µM | [13] 26 µM
inactive: [8] | [11]

O=C(O)C1C(C(=O)O)C2(Cl)C(Cl)=C(Cl)C1(Cl)C2(Cl)Cl (configuration not stated)
not listed: [5] | [7] | [8] | [14] | [16] | [18] | [19]
inactive: all other assays above

O=[N+]([O-])c1ccccc1
inactive: [1] | [2] | [3] | [18] | [4] | [6] | [10] | [11] | [12] | [13]

CCOP(=S)(OCC)SCSc1ccc(Cl)cc1
active: [2] 7.22 µM | [4] 11.8 µM | [6] 5.52 µM | [16] 13.5 µM | [11] 0.212 µM | [13] 8.96 µM
not listed: [7] | [14] | [15] | [17] | [18]
inactive: all other assays above

COCCOCCO
inactive: [1] | [2] | [17] | [3] | [4] | [10] | [11] | [12] | [13]

CCOP(=S)(Oc1ccc([N+](=O)[O-])cc1)c1ccccc1 (configuration not stated)
active: [4] 13.5 µM | [6] 1.2 µM | [16] 2.35 µM
inactive: [1] | [2] | [19] | [3] | [5] | [10] | [11] | [12] | [13]
